Bioassay records (PubChem BioAssay)
aSyn UTR act – Activators via SNCA 5'UTR binding, MLPCN; hit rate 7.1% among 300,000; alpha-synuclein 5'UTR reporter, activators screen; AID 1814, 2009; activity score, % (tested at 7.5 µM), hits read low; in the data active means activity score below about -60%
An asterisk follows results filed as active. The list is a sample of the results.

SMILES | aSyn UTR act
Cc1ccc(C(=O)Nc2ccc3c(c2)CCC3)o1 | -134*
COc1ccc(-c2cc(C(=O)Nc3cc(Br)ccc3O)no2)cc1 | -107*
CCOC(=O)Nc1nc(-c2ccc(Cl)cc2Cl)cs1 | -97*
COc1ccc(C(=O)COc2ccccc2C#N)cc1 | -127*
Cc1nc(OCc2ccccc2)c2sc3nc4c(cc3c2n1)COC(C)(C)C4 | -185*
O=C(/C=C/c1ccc(F)cc1)NC(=S)N1CCN(c2ccccn2)CC1 | -85*
OC(CNc1ncnc2sccc12)c1ccccc1 (configuration not stated) | -97*
CN(C)c1ccc(/C=N/NC(=S)NCc2ccccc2)cc1 | -85*
CCCCOc1ncnc2c1[nH]c1ccccc12 | -81*
O=C(c1cnn2cccnc12)N1CCN(c2ccccc2)CC1 | -64*
Cc1ccc(C=Nc2ccc(N(C)C)cc2)o1 | -139*
Cc1c(C(=O)N2c3ccccc3CC2C)oc2ccccc12 (configuration not stated) | -76*
O=C(Nc1ccc(F)cc1Cl)c1ccc2c(=O)n3c(nc2c1)CCCCC3 | -144*
O=C(c1cccs1)N1CCN(c2ncc(C(F)(F)F)cc2Cl)CC1 | -71*
CCOc1ccc(N(CC(=O)Nc2ccc(C)cc2)S(C)(=O)=O)cc1 | -113*
CN(C)CCN(C(=O)c1ccc2c(c1)OCCO2)c1nc2cc3c(cc2s1)OCO3 | -77*
Cc1ccc(Cn2ccc(NC(=O)c3noc4c3CCCC4)n2)cc1 | -111*
COCC(C)N=C1NN=C(c2c[nH]c3ccccc23)CS1 (configuration not stated) | -66*
COc1ccccc1NC(=O)c1cc2ccccc2o/c1=N\O | -129*
Fc1ccc(-c2ccc(Nc3cccc(F)c3)nn2)cc1 | -131*
O=C(NCCc1ccccc1)c1cccc([N+](=O)[O-])c1 | -77*
COc1ccc(NC(=O)C/C(C)=N/NC(=O)c2cccs2)c([N+](=O)[O-])c1 | -111*
O=C(NCCCO)c1cc2c(cn1)[nH]c1ccccc12 | -104*
COc1ccc(C(=O)N=c2sc3c(C)ccc(OC)c3n2C)cc1 | -115*
CCCC(=O)Nc1ccc2nn(-c3ccc(OC)cc3)nc2c1 | -121*
SMILES | aSyn UTR act
O=C(Nc1ccc(Br)cn1)c1ccc2ccccc2c1 | -83*
S=c1[nH]nc(C2CCCCC2)n1/N=C/C(Cl)=C\c1ccccc1 | -75*
CCCCNC(=O)C1CC(c2cccc([N+](=O)[O-])c2)=NO1 (configuration not stated) | -171*
COc1ccc2oc(C(=O)Nc3ccc(C)cn3)c(C)c2c1 | -124*
Cc1ccc(C(=O)N=c2sccn2C)cc1S(=O)(=O)N1CCOCC1 | -160*
Cn1ccnc1SCc1cn2ccccc2n1 | -105*
Cc1ccc(C2=NN(C(=S)Nc3ccccc3)C(c3ccco3)C2)cc1 (configuration not stated) | -178*
Cc1nc2ccccc2c(=O)n1NCc1cc(Br)cs1 | -81*
c1ccc2c(c1)NC1(CCCCCC1)n1c-2nc2ccccc21 | -142*
COc1ccccc1OCCCOc1ccc(C)cc1Br | -139*
Clc1nc(-c2ccccc2)ncc1Oc1ccccc1 | -64*
O=C(N/N=C\c1ccc(F)cc1)c1ccc(F)cc1 | -132*
Cc1c(NC(=O)/C(C#N)=C/c2ccc(-c3ccccc3Cl)o2)c(=O)n(-c2ccccc2)n1C | 56
COc1ccc(-n2nc3ccccc3n2)cc1 | -93*
CCC(=O)Nc1nc2ccccc2n1Cc1ccc(C)cc1 | 77
Oc1ccc(N=Nc2ccc3c(c2)OCCO3)c(O)c1 | 62
Cc1ccc(C)c(NC(=O)c2cc(-c3ccccc3O)n[nH]2)c1 | -198*
O=C(CSCc1cccc(F)c1)N1CCN(c2ccccc2)CC1 | -199*
Cc1ccnc(SCC(=O)c2cccs2)n1 | -95*
CC(=O)Nc1nc(C)c(-c2csc(Nc3cccc([N+](=O)[O-])c3)n2)s1 | 67
CSc1ccccc1-c1nnc(-c2ccc(C)cc2)o1 | -106*
CSc1nn(-c2ccc(C(=O)OCC(=O)NC(=O)NC(C)C)cc2)c(=S)s1 | -69*
O=C(/C=C/c1cnc2ccccc2n1)NC12CC3CC(CC(C3)C1)C2 | -140*
CCOc1ccccc1NC(=O)c1cc2ccccc2oc1=O | -95*
O=C(Nc1cc2c(cc1Br)OCCO2)c1cccs1 | -142*
SMILES | aSyn UTR act
CN(C)CCCNc1cc(C(C)(C)C)nc2c(-c3ccc(Cl)cc3)cnn12 | 108
[O-][n+]1c2cc(C(F)(F)F)ccc2c2n1CCN=C2c1ccc(Cl)cc1 | -65*
Cc1ccccc1-c1noc(-c2ccccc2F)n1 | -259*
Cc1occc1C(=O)Nc1sc2c(c1C(N)=O)CCCCC2 | -176*
Cc1cccc(NCc2ccc(N(C)C)cc2)n1 | -72*
Cc1ccc2cc3cc(C(=O)N4CC(C)CC(C)C4)oc3nc2c1 (configuration not stated) | -120*
O=C(c1ccccc1)c1cccc(NC(=O)c2ccc(Br)o2)c1 | -90*
COc1ccc(CN2C(=O)CS/C2=N/N=C/c2ccccc2)cc1 | -64*
COc1ccc(-c2cn3cc(Cl)ccc3n2)cc1OC | -239*
Cc1ccc(C(=O)/C=C/c2ccc3c(c2)OCCO3)c(O)c1 | -181*
COCCNc1nc2sc3c(c2c(=O)n1Cc1ccco1)CCCCC3 | -72*
